Out of some 350,000 compounds screened, about 1,300 (0.37%) were called active.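 The calls were made as follows: active = mean added fluorescence quench of at least 8% versus neutral control, with both replicates also reaching 8%; inconclusive = only one of the mean or replicate conditions met; inactive = mean below 8% and not both replicates reaching 8%.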 What follows is part of a selection rich in actives, with near analogues and random picks from the rest.
Experiment: F508del CFTR correction, initial screen, CFBE line, single point (AID 720511);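 also: cells transiently co-express mutant CFTR-F508del with the halide-sensitive YFP; corrector assay measuring rescue of mutant channel to the surface after 24 h compound exposure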
Conditions: CFBE cells, YFP halide quenching, at 7.58 µM, stronger effect = higher value, % fluorescence drop versus neutral controls, stimulated with forskolin plus potentiator P3

Row | SMILES | activity (quench increase)
1 | C=CCNc1nc(Nc2ccc(Cl)cc2)nc(OC)n1 | 1.27% (inactive)
2 | O=C(Nc1ccc(OC(F)(F)F)cc1)c1ccc2c(c1)no[n+]2[O-] | 14.5% (active)
3 | COc1ccc(-c2cc(C(=O)N/N=C/c3cccnc3)c3ccccc3n2)c(OC)c1 | -13% (inactive)
4 | C[C@H](CO)N1C[C@H](C)[C@@H](CN(C)Cc2ccc(Cl)c(Cl)c2)Oc2ccc(NC(=O)Nc3ccc(C(F)(F)F)cc3)cc2CC1=O | 12.6% (active)
5 | NC(=O)c1ncn([C@@H]2O[C@H](C(=O)O)[C@@H](O)[C@H]2O)n1 | 2.03% (inactive)
6 | C#Cc1cc(N2CCN(C(=O)c3ccoc3)CC2)n2nc(-c3cccc(Cl)c3)cc2n1 | 8.96% (active)
7 | C[C@H](CO)N1C[C@H](C)[C@H](CN(C)Cc2ccc(C(F)(F)F)cc2)Oc2ccc(NS(C)(=O)=O)cc2C1=O | 3.24% (inactive)
8 | COc1cccc(NC(=O)COc2cc(C)cc3oc(=O)cc(C)c23)c1 | 2.8% (inactive)
9 | CN(CC(=O)Nc1ccc(Cl)cc1)C(=O)CNC(=O)c1ccc2ccccc2c1 | -7.73% (inactive)
10 | CCCNC(=O)[C@@H]1[C@@H](CO)[C@@H]2Cn3c(ccc(C4=CCCCC4)c3=O)[C@H]1N2CCC | 0.001% (inactive)
11 | COc1ccc(-c2c(C)cc3oc(=O)cc(-c4ccccc4)c3c2C)cc1F | 3.75% (inactive)
12 | Cc1cccc(NS(=O)(=O)c2ccc(-c3cnc(C4CC4)o3)cc2)c1 | 10% (active)
13 | COc1ccc(NC(=O)C/C(C)=N/NC(=O)c2cnccn2)cc1Cl | 0.245% (inactive)
14 | Cc1ccc(S(=O)(=O)N[C@@H]2CC[C@H](CCn3cc(-c4cccc(F)c4)nn3)O[C@@H]2CO)cc1 | -2.65% (inactive)
15 | CS(=O)(=O)N1C[C@@H](O)COC[C@@H]2O[C@H](CC(=O)NC3Cc4ccccc4C3)CC[C@H]21 | -1.79% (inactive)
16 | CCS(=O)(=O)N1CC(=O)N2[C@H](CO)[C@@H](c3ccc(C#Cc4cccc(F)c4)cc3)[C@@H]2C1 | 7.13% (inactive)
17 | O=S(=O)(NCc1ccc(Cl)cc1Cl)c1cccs1 | 0.403% (inactive)
18 | CCOC(=O)N1CCN(S(=O)(=O)c2ccc(Br)cc2)CC1 | -1.86% (inactive)
19 | O=C(C[C@H]1C=C[C@@H](NC(=O)NC2CCCCC2)[C@@H](CO)O1)NCc1ccc(Cl)cc1 | 0.0755% (inactive)
20 | COc1cc(OC)cc(C(=O)NC(C(=O)N2CCC2)C(C)C)c1 (configuration not stated) | 1.12% (inactive)
21 | COc1ccc(NC(=O)N(C)C[C@H]2OCCCC[C@H](C)Oc3ccc(NC(=O)NC4CCCCC4)cc3C(=O)N([C@@H](C)CO)C[C@@H]2C)cc1 | -0.706% (inactive)
22 | O=C(COC(=O)c1ccc(F)cc1)NCC1COc2ccccc2O1 (configuration not stated) | -0.696% (inactive)
23 | COC(=O)COc1cccc2c(=O)n(CC(=O)NCc3ccccc3)ccc12 | 11% (active)
24 | CCCN1[C@H](C(=O)N2CCOCC2)[C@@H](CO)[C@@H]2Cn3c(ccc(/C=C/c4ccccc4)c3=O)[C@@H]21 | 9.23% (active)
25 | COc1cc(OC)c2c(-c3cccc(-c4cccc(N)c4)c3)cc(=O)oc2c1 | 8.2% (active)
26 | C/C=C/c1ccc2c(c1)O[C@@H](CN(C)C(=O)c1ccccn1)[C@H](C)CN([C@@H](C)CO)S2(=O)=O | -2.18% (inactive)

Row | SMILES | activity (quench increase)
27 | CCC(=O)c1ccc(OCC(=O)OCC(=O)NC2CCCCCC2)cc1 | 5.07% (inactive)
28 | CN(CC(=O)Nc1ccccc1Cl)C(=O)COc1cccc2c1OC(C)(C)C2 | -5.27% (inactive)
29 | CC(C)NC(=O)Nc1ccc2c(c1)C(=O)N([C@H](C)CO)C[C@H](C)[C@H](CN(C)C(=O)CCC(F)(F)F)OCCCC[C@H](C)O2 | 0.243% (inactive)
30 | O=C1Nc2ccccc2C1=NN=Cc1ccco1 | -2.93% (inactive)
31 | O=C(C[C@H]1C[C@@H]2c3cc(NC(=O)CC4CC4)ccc3O[C@@H]2[C@H](CO)O1)NCc1ccccn1 | -1.26% (inactive)
32 | Cc1c(C(=O)NC(C)C2CC3CCC2C3)cccc1[N+](=O)[O-] (configuration not stated) | -0.675% (inactive)
33 | COCC#Cc1ccc([C@@H]2[C@@H](CO)N3CCCCN(C(=O)NC4CCCC4)C[C@H]23)cc1 | -0.841% (inactive)
34 | C[C@H]1CN([C@@H](C)CO)C(=O)Cc2cc(NS(=O)(=O)c3cn(C)cn3)ccc2O[C@H]1CN(C)C(=O)Nc1ccc(F)cc1 | 2.2% (inactive)
35 | CO[C@H]1CN(C)C(=O)c2ccc(NS(=O)(=O)c3ccccc3C)cc2OC[C@H](C)NC[C@H]1C | -0.483% (inactive)
36 | Cc1ccccc1-c1ccc2c(c1)O[C@H](CN(C)C)[C@@H](C)CN([C@H](C)CO)S2(=O)=O | 0.748% (inactive)
37 | COc1ccc(/C=C2/CCCc3ccccc3C2=O)cc1 | 14.3% (active)
38 | COCCCNc1ccn2nc(-c3ccc(CC(C)C)cc3)cc2n1 | 2.65% (inactive)
39 | C[C@H]1CCCCO[C@H](CN(C)Cc2ccccc2)[C@@H](C)CN([C@@H](C)CO)C(=O)c2cc(NC(=O)c3ccccc3)ccc2O1 | -0.952% (inactive)
40 | COc1ccc2c3c([nH]c2c1)[C@H](CO)N(C(=O)C1CCOCC1)CC31CN(S(C)(=O)=O)C1 | -0.365% (inactive)
41 | CCC(=O)N1CC2(CN(Cc3cccnc3)C2)c2c(n(C)c3cc(OC)ccc23)[C@@H]1CO | -0.0075% (inactive)
42 | CC(=O)Nc1ccc(Nc2c3ccccc3nc3ccccc23)cc1 | 10.8% (active)
43 | CCC(=O)N(C)C[C@H]1Oc2cc(C#CC3CC3)ccc2S(=O)(=O)N([C@@H](C)CO)C[C@@H]1C | -0.535% (inactive)
44 | CCOc1ccc(NC(=O)c2ccc(NC(=O)CN3C(=O)C(=O)N(CC(C)C)C3=O)cc2)cc1 | 9.37% (active)
45 | CCOc1ccc(NC(=O)CCNC(=O)c2ccc(Br)cc2)cc1 | -1.36% (inactive)
46 | CCCNC(=O)Nc1ccc2c(c1)C(=O)N(C)C[C@H](OC)[C@H](C)CN(Cc1cccnc1)[C@@H](C)CO2 | -2.17% (inactive)
47 | COc1ccc(NC(=O)Nc2ccc3c(c2)[C@H]2C[C@H](CC(=O)NC4CCCC4)O[C@H](CO)[C@H]2O3)cc1 | 2.1% (inactive)
48 | COc1ccc(S(=O)(=O)N(C)C[C@H]2Oc3ccc(NS(=O)(=O)c4ccc(C)cc4)cc3CC(=O)N([C@@H](C)CO)C[C@@H]2C)cc1 | -1.33% (inactive)
49 | Cc1ccc(CN(C)CC(=O)Nc2cccc([N+](=O)[O-])c2)o1 | 10.1% (active)
50 | O=C(C1CCOCC1)N1CC(=O)N2[C@H](CO)[C@@H](c3ccc(C#CC4CCCC4)cc3)[C@H]2C1 | -0.867% (inactive)
51 | O=C(C[C@@H]1C=C[C@H](NC(=O)Nc2ccc3c(c2)OCO3)[C@H](CO)O1)NCc1ccccc1 | 4.6% (inactive)
52 | Cc1cccc(C(=O)NCC(=O)OCC(=O)N(C)CC(=O)Nc2ccccc2Cl)c1 | 16.8% (active)

Source: PubChem BioAssay AID720511 (Broad Institute, 2013)
